Our source for the growth inhibition, inhibition and outcome values is PubChem BioAssay.

Values without a mark were called inactive. For some of these results: Entries with a potency or affinity are not part of this list. Active and inactive are the calls of the source. Unless noted, no rule for the calls is given here.

Assay [1] in a line: antimalarial activity against Dd2 strain (AID 2302;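 active = growth inhibition above 50% at the single 2 µM test dose, taken to imply half-maximal potency below 2 µM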;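 also: 0% = DMSO untreated growth and 100% = chloroquine plus artemisinin killed control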). The conditions noted are these: P. falciparum Dd2 in RBCs, LDH growth readout, 72 h; at 2 µM; stronger effect = higher value.
A short description of assay [2]: HepG2 cytotoxicity, primary screen, cytotoxicity control for P. falciparum antimalarial project, cell-based, ATP luminescence (AID 2303;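 active = inhibition above 50%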;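 also: 0% = DMSO wells and 100% = digitonin-killed cells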). The conditions noted are these: HepG2 viability, 24-48 h, at 10 µM, stronger effect = higher value.
Assay [3] addresses L-lactate dehydrogenase (Plasmodium falciparum (isolate CDC / Honduras)) (UniProt Q27743). In words: PfLDH activity inhibition – cell lysate, 3D7 strain, counter-screen for P. falciparum growth inhibition project (AID 2304).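 Also: 0% = vehicle and 100% = reference inhibitor.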 The conditions noted are these: P. falciparum 3D7 crude extract, LDH APAD/NBT absorbance; at 2 µM; stronger effect = higher value. (The purpose of a counterscreen is to sort out artefacts and off-target activity.)

A short description of assay [4]: inhibition of 3D7 malaria parasite growth – strain 3D7 (AID 2306).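 Also: 0% = DMSO wells and 100% = chloroquine plus artemisinin control wells.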 To be noted: P. falciparum 3D7 erythrocytic growth, LDH absorbance, 72 h; at 2 µM; stronger effect = higher value.
The target of assay [5] is Calcium-dependent protein kinase 1 (Plasmodium falciparum (isolate 3D7)) (UniProt P62344). The assay can be described thus: PfCDPK1 kinase inhibitors, biochemical, TCAMS library (AID 1159585; cut-off not given, nearly all actives have IC50 up to about 0.98 µM;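 also: inhibitors leave more ATP so luminescence rises with inhibition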). The conditions noted are these: recombinant PfCDPK1, Kinase-Glo ATP depletion luminescence. A general note: Kinase-Glo measures the ATP left after a reaction by luminescence.
The target of assay [6] is Plasmodium falciparum protein kinase 6 (PK6, PF3D7_1337100) (UniProt Q8IDW1). In words: PfPK6 kinase inhibitors, biochemical, TCAMS library (AID 1159586). The conditions noted are these: recombinant PfPK6, Kinase-Glo ATP depletion luminescence.
The target of assay [7] is Protein kinase 7 (PK7), Plasmodium falciparum 3D7 (PF3D7_0213400) (UniProt Q7YTF7). The assay can be described thus: inhibition of Plasmodium PK7 catalytic activity – biochemical, TCAMS antimalarial set, Kinase-Glo luminescence (AID 1159587). To be noted: recombinant PfPK7, Kinase-Glo ATP depletion luminescence.
The target of assay [8] is Calcium-dependent protein kinase 4 (Plasmodium falciparum (isolate 3D7)) (UniProt Q8IBS5). In words: PfCDPK4 kinase inhibitors, biochemical, TCAMS library (AID 1159588; cut-off not given, nearly all actives have IC50 up to about 0.91 µM). The conditions noted are these: recombinant PfCDPK4, Kinase-Glo ATP depletion luminescence.
Chain of Calcium-dependent protein kinase 4 (Plasmodium falciparum (isolate 3D7)) (Q8IBS5 whole entry, looked up): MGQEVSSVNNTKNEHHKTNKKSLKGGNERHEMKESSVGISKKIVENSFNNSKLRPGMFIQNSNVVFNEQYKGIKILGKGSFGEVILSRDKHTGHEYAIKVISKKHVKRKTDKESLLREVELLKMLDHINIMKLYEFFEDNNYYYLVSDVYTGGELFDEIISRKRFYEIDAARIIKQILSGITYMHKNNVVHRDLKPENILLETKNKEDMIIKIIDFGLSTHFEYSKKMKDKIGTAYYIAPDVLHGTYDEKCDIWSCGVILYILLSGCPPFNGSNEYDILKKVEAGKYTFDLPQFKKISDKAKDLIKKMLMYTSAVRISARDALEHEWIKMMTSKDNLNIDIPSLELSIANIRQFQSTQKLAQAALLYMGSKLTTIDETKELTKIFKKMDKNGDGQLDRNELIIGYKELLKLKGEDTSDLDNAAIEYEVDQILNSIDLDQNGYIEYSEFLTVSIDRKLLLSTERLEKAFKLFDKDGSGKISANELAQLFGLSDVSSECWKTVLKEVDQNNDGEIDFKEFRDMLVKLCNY

Chain of Protein kinase 7 (PK7), Plasmodium falciparum 3D7 (PF3D7_0213400) (Q7YTF7 1-343): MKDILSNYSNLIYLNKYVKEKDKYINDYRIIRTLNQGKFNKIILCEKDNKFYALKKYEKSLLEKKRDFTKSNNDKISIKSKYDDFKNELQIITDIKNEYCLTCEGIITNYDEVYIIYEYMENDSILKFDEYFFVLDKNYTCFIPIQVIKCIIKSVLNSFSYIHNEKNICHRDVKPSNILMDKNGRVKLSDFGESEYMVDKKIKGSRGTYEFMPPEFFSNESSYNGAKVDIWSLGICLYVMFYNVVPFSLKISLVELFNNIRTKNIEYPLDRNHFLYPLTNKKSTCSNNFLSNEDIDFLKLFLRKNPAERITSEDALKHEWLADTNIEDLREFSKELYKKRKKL
Chain of Plasmodium falciparum protein kinase 6 (PK6, PF3D7_1337100) (Q8IDW1 1-305): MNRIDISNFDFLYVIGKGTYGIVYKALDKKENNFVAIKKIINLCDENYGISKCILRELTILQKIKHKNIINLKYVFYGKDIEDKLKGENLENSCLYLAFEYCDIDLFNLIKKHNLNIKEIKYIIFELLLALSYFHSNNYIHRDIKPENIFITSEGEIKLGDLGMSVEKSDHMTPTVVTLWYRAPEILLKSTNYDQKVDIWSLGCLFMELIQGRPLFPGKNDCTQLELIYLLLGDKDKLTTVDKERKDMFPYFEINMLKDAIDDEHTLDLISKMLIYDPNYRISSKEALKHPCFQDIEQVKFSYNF
Chain of Calcium-dependent protein kinase 1 (Plasmodium falciparum (isolate 3D7)) (P62344 whole entry, looked up): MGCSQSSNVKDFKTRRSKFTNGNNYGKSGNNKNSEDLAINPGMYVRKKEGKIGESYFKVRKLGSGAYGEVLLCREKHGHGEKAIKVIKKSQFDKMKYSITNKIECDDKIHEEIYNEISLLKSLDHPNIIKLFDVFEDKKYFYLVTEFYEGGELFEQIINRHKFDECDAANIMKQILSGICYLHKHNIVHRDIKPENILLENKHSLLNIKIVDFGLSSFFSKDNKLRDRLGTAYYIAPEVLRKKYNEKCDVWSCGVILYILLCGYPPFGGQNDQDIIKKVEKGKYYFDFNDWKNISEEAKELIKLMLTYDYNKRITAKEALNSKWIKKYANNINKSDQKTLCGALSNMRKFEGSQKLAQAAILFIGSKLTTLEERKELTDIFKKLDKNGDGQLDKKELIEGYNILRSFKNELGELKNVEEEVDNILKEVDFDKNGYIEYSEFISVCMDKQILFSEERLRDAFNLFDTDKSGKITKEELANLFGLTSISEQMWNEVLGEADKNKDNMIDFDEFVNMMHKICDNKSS
Chain of L-lactate dehydrogenase (Plasmodium falciparum (isolate CDC / Honduras)) (Q27743 whole entry, looked up): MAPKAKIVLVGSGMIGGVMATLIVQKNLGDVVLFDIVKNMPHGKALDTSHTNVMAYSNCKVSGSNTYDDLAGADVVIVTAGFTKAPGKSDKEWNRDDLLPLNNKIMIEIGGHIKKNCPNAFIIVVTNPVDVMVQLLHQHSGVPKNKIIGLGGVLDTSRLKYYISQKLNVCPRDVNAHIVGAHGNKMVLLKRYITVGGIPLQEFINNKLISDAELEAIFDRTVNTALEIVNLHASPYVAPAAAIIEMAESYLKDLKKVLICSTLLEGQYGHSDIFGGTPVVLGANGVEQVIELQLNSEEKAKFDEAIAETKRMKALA

`CCNc1cc(C(=O)N[C@@H](Cc2cccc(F)c2)[C@H](O)CNC(C)CCCC(C)C)cc(N2CCCCS2(=O)=O)c1` (stereo not given in full): the growth inhibition was 97% (active) in assay [1] and 98% (active) in assay [4]. The values for the inhibition in assay [2] and in assay [3] were -3% and -4%, respectively. For the same compound, the outcome in assay [5], in assay [6], in assay [7] and in assay [8] was inactive.
On to `COc1c(Br)cc(Br)cc1-c1ccc(CN2CC3CCC2CC3)[nH]1`, for which the growth inhibition was 100% (active) in assay [1] and 98% (active) in assay [4]. For the same compound, the values for the inhibition in assay [2] and in assay [3] were 91% (active) and -3%, respectively. Besides, the result in assay [5], in assay [6], in assay [7] and in assay [8] was inactive.
Regarding `CC(CNC(=O)C(c1cc2ccccc2o1)N1CCN(C(c2ccccc2)c2ccccc2)CC1)c1ccccc1` (stereo not given), the growth inhibition in assay [1] was 89% (active); in assay [4], 99% (active). In addition, the inhibition – broadly, the change of the read-out against control, counted positive when it falls – is 2% in assay [2] and -5% in assay [3]. Also, the outcome in assay [5], in assay [6], in assay [7] and in assay [8] was inactive.
`CC1(C)N=C(N)N=C(N)N1OCCSCc1cc(Cl)sc1Cl`: the growth inhibition in assay [1] is 72% (active); in assay [4], 93% (active). Also, the inhibition was 70% (active) in assay [2] and -2% in assay [3]. Besides, the result in assay [5], in assay [6], in assay [7] and in assay [8] was inactive.
For `O=C(NC1CCCCC1)c1ccc(O)c(-c2cccc(C(F)(F)F)c2)c1`, the growth inhibition in assay [1] is 87% (active); in assay [4], 97% (active). Further, the results for the inhibition in assay [2] and in assay [3] were 8% and 0%, respectively. The outcome in assay [5], in assay [6], in assay [7] and in assay [8] was inactive.
As for `Cc1ccc(S(=O)(=O)N(CCCNCc2cccc(O)c2)c2ccccc2)cc1`, the results for the growth inhibition in assay [1] and in assay [4] were 94% (active) and 95% (active), respectively. Moreover, the inhibition is 6% in assay [2] and 2% in assay [3]. In addition, the outcome in assay [5], in assay [6], in assay [7] and in assay [8] was inactive.
Consider `CCOC(=O)c1c(C)n(-c2ccccc2)c2ccc(OC(=O)c3ccc(S(=O)(=O)N(CC)CC)cc3)cc12`, for which the growth inhibition is 63% (active) in assay [1] and 94% (active) in assay [4]. Further, the inhibition in assay [2] was -6%; in assay [3], -3%. The result in assay [5], in assay [6], in assay [7] and in assay [8] was inactive.
Take `Cc1cc(NCC(C)C)c2[nH]nc(-c3ccccc3)c2n1`: the values for the growth inhibition in assay [1] and in assay [4] were 30% and 99% (active), respectively. For the same compound, the values for the inhibition in assay [2] and in assay [3] were 9% and 2%, respectively. The result in assay [5], in assay [6], in assay [7] and in assay [8] was inactive.
As for `O=C(NC1CCN(c2ncc(C(F)(F)F)cc2Cl)CC1)c1cccs1`, the growth inhibition was 65% (active) in assay [1] and 84% (active) in assay [4]. For the same compound, the inhibition in assay [2] is 15%; in assay [3], -1%. The result in assay [5], in assay [6], in assay [7] and in assay [8] was inactive.
Regarding `CC(CN(C)C)Oc1ccc2[nH]c(-c3cccc(OCc4ccccc4)c3)nc2c1C#N` (stereo not given), the results for the growth inhibition in assay [1] and in assay [4] were 94% (active) and 101% (active), respectively. In addition, the results for the inhibition in assay [2] and in assay [3] were 57% (active) and -2%, respectively. Further, the result in assay [5], in assay [6], in assay [7] and in assay [8] was inactive.
`Oc1ccc(Nc2nc(NCc3ccccc3)c3ccccc3n2)cc1`: the growth inhibition in assay [1] was 100% (active); in assay [4], 101% (active). The inhibition in assay [2] is 33%; in assay [3], 3%. Besides, the result in assay [5], in assay [6], in assay [7] and in assay [8] was inactive.
As for `COc1cc(NC2=C(c3ccccc3)C(=O)c3ccccc32)ccn1`, the growth inhibition in assay [1] and in assay [4] was 96% (active) each time. Besides, the inhibition in assay [2] was 7%; in assay [3], 4%. Besides, the outcome in assay [5], in assay [6], in assay [7] and in assay [8] was inactive.
Consider `CCc1ccccc1NC(=O)CN1CCN(c2ncnc3scc(-c4ccc(F)cc4)c23)CC1`, for which the growth inhibition in assay [1] is 62% (active); in assay [4], 83% (active). Further, the inhibition was 6% in assay [2] and -2% in assay [3]. Moreover, the result in assay [5], in assay [6], in assay [7] and in assay [8] was inactive.
With `CCCCN1CCN(CCCNc2c3ccccc3nc3ccccc23)CC1`, the growth inhibition was 70% (active) in assay [1] and 101% (active) in assay [4]. Besides, the inhibition in assay [2] was 26%; in assay [3], -7%. Besides, the outcome in assay [5], in assay [6], in assay [7] and in assay [8] was inactive.
In the case of `O=C(Nc1ccc(OC2CCN(Cc3ccsc3)CC2)c(Cl)c1)c1cccs1`, the growth inhibition is 93% (active) in assay [1] and 94% (active) in assay [4]. The inhibition in assay [2] is 16%; in assay [3], 1%. For the same compound, the outcome in assay [5], in assay [6], in assay [7] and in assay [8] was inactive.
For the compound `COc1ccc(CN(C)CCCOc2ccc(NC(=O)c3cccc4c(=O)c5cccc(C)c5[nH]c34)cc2)cc1OC`, the growth inhibition in assay [1] was 62% (active); in assay [4], 96% (active). For the same compound, the inhibition in assay [2] was 3%; in assay [3], 1%. For the same compound, the result in assay [5], in assay [6], in assay [7] and in assay [8] was inactive.
For the compound `O=C(NCCCNc1nc2ccccc2[nH]1)c1cccc(OC(F)(F)F)c1`, the growth inhibition in assay [1] is 27%; in assay [4], 102% (active). For the same compound, the values for the inhibition in assay [2] and in assay [3] were 12% and -2%, respectively. Besides, the outcome in assay [5], in assay [6], in assay [7] and in assay [8] was inactive.
Turning to `C=CCOc1ccc2ccccc2c1CNCCCCCCNCc1c(OCC=C)ccc2ccccc12`, the growth inhibition in assay [1] was 98% (active); in assay [4], 100% (active). Besides, the values for the inhibition in assay [2] and in assay [3] were 99% (active) and 3%, respectively. The result in assay [5], in assay [6], in assay [7] and in assay [8] was inactive.
For `COc1ccc2nccc(NC(=O)C3(O)CCC(NCc4ncc5c(c4Cl)OCCO5)CC3)c2n1` (stereo not given), the growth inhibition in assay [1] was 59% (active); in assay [4], 83% (active). Further, the inhibition is 21% in assay [2] and -1% in assay [3]. For the same compound, the result in assay [5], in assay [6], in assay [7] and in assay [8] was inactive.
Regarding `O=C(NCCCCCN1CCC(c2c[nH]c3ccccc23)C1)Nc1ccc(Cl)c(Cl)c1` (stereo not given), the growth inhibition is 19% in assay [1] and 95% (active) in assay [4]. In addition, the figures for the inhibition in assay [2] and in assay [3] were 28% and 1%, respectively. Further, the result in assay [5], in assay [6], in assay [7] and in assay [8] was inactive.
